Assay results reported in a collection of fitness landscapes (doi:10.1016/j.celrep.2020.107928).
Over roughly 81,000 sequences, “one-hybrid fitness for binding parS DNA” has its median near -0.17; the highest 2% begin near 0.51. The full list was thinned out, with the highest values kept by preference.

B1: Caulobacter ParB omega fusion; a variant is named by its letters at X, in order, B8GW30 (parent)
chain: MESVVVGEPGMSEGRRGLGRGLSALLGEVDAAPAQAPGEQLGGSREAPIEILQRNPDQPRRTFREEDLEDLSNSIREKGVLQPILVRPSPDTAGEYQIVAGERAWRAAQRAGLKTVPIMVRELDDLAVLEIGIIENVQRADLNVLEEALSYKVLMEKFERTQENIAQTIGKSXSHVANXMRLLXLPDEVQSYLVSGELTAXHARAIAAAADPVALAKQIIEGGLSVRETEALARKAPNLSAGKSKGGRPPRVKDTDTQALESDLSSVLGLDVSIDHRGSTGTLTITYATLEQLDDLCNRLTRGI

Variants of: B1
Experiment: one-hybrid fitness for binding parS DNA (scaled: cognate 1, non-cognate 0); higher = stronger binding
Conditions: with parS DNA site
In short: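 On M9-minus-histidine containing 0.1 mM IPTG and 5 mM 3-AT, E. coli USO cells with a HIS3 reporter, site 19 bp from the promoter, grew 48 hours at 37°C to select Caulobacter ParB libraries randomised at four specificity codons. Plasmids from before and after were Illumina-sequenced, with three replicate libraries pooled and variants under 10 reads left out. Fitness is the log change in variant-to-wild-type read ratio, rescaled against cognate and non-cognate.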

| Variant | one-hybrid fitness for binding parS DNA |
| --- | --- |
| CIYR | ≤ 0.2 |
| METI | ≤ 0.2 |
| RVYC | 0.991 |
| RVYQ | ≤ 0.2 |
| RVCN | 0.438 |
| RVYM | 0.314 |
| RVLC | 0.958 |
| RVRH | 0.203 |
| RVRC | 0.851 |
| RVCP | ≤ 0.2 |
| RVRP | ≤ 0.2 |
| RVLF | 0.259 |
| RVLK | ≤ 0.2 |
| RVCC | 0.966 |
| MFWG | ≤ 0.2 |
| QASK | ≤ 0.2 |
| RCDK | ≤ 0.2 |
| QSQF | ≤ 0.2 |
| PAVG | ≤ 0.2 |
| THLD | ≤ 0.2 |
| KYFM | ≤ 0.2 |
| RVHC | 0.965 |
| RVHY | 0.481 |
| RVHM | 0.314 |
| LVSM | ≤ 0.2 |

| Variant | one-hybrid fitness for binding parS DNA |
| --- | --- |
| LKVQ | ≤ 0.2 |
| LEMF | ≤ 0.2 |
| FCHS | ≤ 0.2 |
| SKPK | ≤ 0.2 |
| RMIC | 0.926 |
| RMPF | ≤ 0.2 |
| RPPC | ≤ 0.2 |
| RMPC | 0.725 |
| RMIL | ≤ 0.2 |
| RCPC | 0.698 |
| RMPP | ≤ 0.2 |
| RMIM | 0.324 |
| RSPC | 0.421 |
| EAKD | ≤ 0.2 |
| TVNA | ≤ 0.2 |
| CNTL | ≤ 0.2 |
| RLVS | 1.03 |
| RLKS | 0.851 |
| RLVH | 0.223 |
| RLKD | ≤ 0.2 |
| RLVN | 0.4 |
| RLKN | 0.458 |
| AHEK | ≤ 0.2 |
| MWPC | ≤ 0.2 |
| LAAP | ≤ 0.2 |

| Variant | one-hybrid fitness for binding parS DNA |
| --- | --- |
| QDYS | ≤ 0.2 |
| QTCI | ≤ 0.2 |
| PSAR | ≤ 0.2 |
| HTSF | ≤ 0.2 |
| AANC | ≤ 0.2 |
| RVPQ | ≤ 0.2 |
| RVIG | 0.904 |
| RVIK | ≤ 0.2 |
| RVIM | 0.261 |
| RVPR | ≤ 0.2 |
| RVPG | 0.691 |
| HAGS | ≤ 0.2 |
| VNPV | ≤ 0.2 |
| WRYW | ≤ 0.2 |
| TQTI | ≤ 0.2 |
| FACF | ≤ 0.2 |
| RMPS | 0.889 |
| RMPN | 0.262 |
| RMIS | 0.997 |
| RMID | ≤ 0.2 |
| RMPD | ≤ 0.2 |
| RMIN | 0.327 |
| FTGR | ≤ 0.2 |
| QRNV | ≤ 0.2 |
| PRGY | ≤ 0.2 |

| Variant | one-hybrid fitness for binding parS DNA |
| --- | --- |
| VCNT | ≤ 0.2 |
| KCVG | ≤ 0.2 |
| DLRC | ≤ 0.2 |
| PRLY | ≤ 0.2 |
| RWEK | ≤ 0.2 |
| RWEA | 0.301 |
| RWES | 0.712 |
| RWEN | ≤ 0.2 |
| RWEM | ≤ 0.2 |
| RWEF | ≤ 0.2 |
| RWEI | ≤ 0.2 |
| RWEG | 0.563 |
| RWEC | 0.556 |
| DQQE | ≤ 0.2 |
| CPRM | ≤ 0.2 |
| KRDI | ≤ 0.2 |
| DGLW | ≤ 0.2 |
| SLYE | ≤ 0.2 |
| NVQI | ≤ 0.2 |
| QQQV | ≤ 0.2 |
| WSWS | ≤ 0.2 |
| QFTQ | ≤ 0.2 |
| VLWE | ≤ 0.2 |
| PVLP | ≤ 0.2 |
| RYDD | ≤ 0.2 |
